These results are taken from PubChem BioAssay (NCI).

Structures are written as SMILES. About 83,000 compounds went through this panel and 20% of them were active in at least one assay; those are over-represented in the sample as a whole.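 For each line, cells grew in 96-well plates with the test compound present at a single concentration for 48 hours.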 Active and inactive are the calls of the source. Rule for the calls: active = growth percent below 10; inactive = the rest.

For this assay, the system named is MDA-MB-468 breast. The assay can be described thus: NCI-60 one-dose screen, 48 h (100 = growth as untreated, 0 = no growth, -100 = all killed). As to conditions: 10 µM unless noted.
As to `O=C(CCc1nnc(Cn2ccnc2)o1)c1nc2ccccc2[nH]1`, the growth was 108% (inactive).
Consider `C#Cc1cccc(Nc2nc(Cl)nc3cc(NC(=O)CCl)ccc23)c1`, for which the growth is -71% (active).
Then `O=C(O)CSCc1nc2ccccc2[nH]1`, with 118% (inactive).
Then `COc1ccc(C2C=C(c3ccc(OC)c(OC)c3)N=C3SC=CN32)c(Br)c1` (stereo not given), with 54.5% (inactive); and `CC(C)C[C@H](C(=O)N[C@H](C(N)=O)C(C)C)N1CC=CCN(OCc2ccccc2)S1(=O)=O`, with 105% [2.5 µM] (inactive); and `C=C1C(=O)O[C@H]2[C@H]1CC/C(COC(=O)n1ccnc1)=C\CC[C@@]1(C)O[C@@H]21`, with 79.7% (inactive).
Regarding `CCc1ccc(NC(=O)N[C@@H](Cc2cc(F)cc(F)c2)C(=O)N[C@@H]2C(=O)N3CCC[C@H]3C(=O)N3CCO[C@H](C)[C@H]3C(=O)N[C@@H](CO)C(=O)N3C[C@H](C)C[C@H]3C(=O)O[C@H]2C)c(F)c1`, the growth is -7.66% (active).
In the case of `C=C(C)[C@@H]1CC[C@]2(CN)CC[C@]3(C)[C@H](CC[C@@H]4[C@@]5(C)CCCNC(C)(C)[C@@H]5CC[C@]43C)[C@@H]12`, the growth is -65.5% (active).
Next, `CNCCCOc1c(Br)cc(CCNC(=O)/C(Cc2ccc(OC)c(Br)c2)=N/O)cc1Br`: 48.5% (inactive); `Nc1ccccc1-c1cc2c(c3c1[nH]c1ccccc13)CCCCC2`: 98.2% (inactive); `COC(=O)/C=C1/SC(=Nc2ccc([N+](=O)[O-])cc2)N(CCc2c[nH]c3ccccc23)C1=O`: 86% (inactive).
Consider `O=C(CN1C(=O)CCC1=O)Nc1ncc(Cc2ccc(F)cc2)s1`, for which the growth was 109% (inactive).
Then `CCc1ccc(-c2cn3ccnc3c(-c3ccc4ncn(Cc5ccccc5)c4c3)n2)cc1`, with 82.8% (inactive); and `COc1ccc(C2CC(c3ccc(Cl)cc3)=NN2/C=C2\SC(=S)N(NC(=O)Cc3ccccc3Nc3c(Cl)cccc3Cl)C2=O)cc1` (stereo not given), with 75.2% (inactive).
Next, `CCOC(=O)c1c(/C=C/C(=O)O)nc2ccccc2c1/C=C/c1ccccc1`: 7.2% (active); `Cc1occc1-c1n[nH]c(=S)n1N1C(=O)CSC1=S`: 103% (inactive).
Then `COCCNC(C)=O`, with 96.1% (inactive).
As for `COc1cc(NCCC2CCCCN2)c2ncccc2c1OC` (stereo not given), the growth was 73.8% (inactive).
Then `COc1cc2ncn3c(=O)c4c5c(sc4nc3c2cc1OC)CCCCC5`, with 107% (inactive); and `N[C@@H](CC/[N+]([O-])=N/O)C(=O)O`, with 97.4% (inactive); and `Oc1ccc(C(c2ccc(O)cc2)c2ccc(Br)cn2)cc1`, with -35.7% (active).
Next, `OCCOSCCO`: 98.2% (inactive); `CCOC(=O)c1cc(C(=O)c2cc(OC)cc(OC)c2)n2nc(C)ccc12`: 29.8% (inactive); `Cc1ccc(Nc2c(C(N)=O)cnc3ccc(S(=O)(=O)Nc4cc(C)on4)cc23)cc1`: 92.4% (inactive).
Then `O=[N+]([O-])c1cc(Br)c2cccc3c2c1CC3`, with 97.3% (inactive); and `COc1ccc2c(c1)c(-c1nc(-c3c[nH]c4ccncc34)cs1)cn2C`, with -60.8% (active).
`COc1ccc2cc(Cn3cc[n+](Cc4ccc5ccccc5c4)c3)ccc2c1`: the growth was -22.9% (active).
Then `CC1CCN(CCCCCOc2ccc3oc4cc(Cl)ccc4c(=O)c3c2)CC1`, with 57.7% (inactive); and `O=C(CN1C(=O)S/C(=C\C(Cl)=C\c2ccccc2)C1=O)NC1CCS(=O)(=O)C1` (stereo not given), with 8.17% (active).
Consider `CCCCCCCCC(C)OC(=O)c1nn(C(C)=O)c2ccccc12` (stereo not given), for which the growth was 96.8% (inactive).
Next, `COc1ccc(/C(C)=C(\c2ccc(Cl)cc2)c2ccc(OCCN3CCCCCC3)cc2)cc1F`: 35.3% (inactive).
Then `C[C@@H](Oc1ccc(C(=O)NS(=O)(=O)C(C)(C)C)cc1C(F)(F)F)c1ccc(Oc2ccccc2)cn1`, with -13.5% (active); and `Nc1ccc(-c2nc3cc(Oc4ccc(Oc5ccc6[nH]c(-c7ccc(N)cc7)nc6c5)cc4)ccc3[nH]2)cc1`, with 90.3% (inactive); and `COc1cc2cc(Oc3ccc(NC(=O)Nc4ccc(Cl)c(Cl)c4)cc3)c(C)nc2cc1OCCN1CCCCC1`, with 103% (inactive).
Then `O=C(Nc1cccc(-n2cc(-c3ccncc3)c(-c3ccc(O)c(Cl)c3)n2)c1)c1cc(C(F)(F)F)cc(C(F)(F)F)c1`, with 61.6% (inactive).
On to `NCCNc1nc2ccccc2c2c(=O)c3cc(F)ccc3sc12`, for which the growth is 67.2% (inactive).
Take `O=C(O)c1cc(C(F)(F)F)cc(C(F)(F)F)c1`: the growth was 109% (inactive).
Next, `[Cu+].[NH-][C@H]1C[N-]C(=O)[C@H]([C@H]2CCN=C(N)N2)[N-]C(=O)/C(=C\NC(N)=O)[N-]C(=O)[C@H](CNC(=O)C[C@@H](N)CCCN)[N-]C(=O)[C@H](CO)[N-]C1=O`: 96.2% (inactive); `COc1ccc2c(c1)CCc1[nH]nc(-c3cc(OC)c(OC)c(OC)c3)c1-2`: -4.62% (active); `CCCCCC(C)(O)C(C(=O)O)c1ccccc1` (stereo not given): 108% (inactive).
